Assay outcomes as filed in PubChem.
HTR5A ag ctr: HTR5A agonists in luminescence cell assay, primary screen, counter-screen for OPRM1-OPRD1 heterodimer agonist project, full-deck HTS; 5-hydroxytryptamine receptor 5A (Homo sapiens), P47898; cell-based; activation, % at 9.3 µM; 340,000 tested, 0.61% active; AID 504692, 2011; in the data active = activation mostly above about 9.5%, no sharp cut-off; inactive = mostly below about 7.6%;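 also: 0% = cells with vehicle only and 100% = reference agonist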
HTR5A inv ag: HTR5A inverse agonists in luminescence cell assay, primary screen, counter-screen for OPRM1-OPRD1 heterodimer inverse agonist project, full-deck HTS. 5-hydroxytryptamine receptor 5A (Homo sapiens), P47898. HTR5A cell line, inverse agonism. AID 504634, 2011. inhibition, % at 9.3 µM. 340,000 tested, 0.083% active; in the data active = inhibition mostly above about 23%, no sharp cut-off; inactive = mostly below about 18%;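 also: 0% = cells with DMSO and 100% = no-cell wells with DMSO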
OPRM1-OPRD1 inv: inverse agonists of MOR-DOR heterodimerization, primary screen, cell-based, luminescence | cell-based MOR-DOR heterodimer luminescence, inverse agonism | 340,000 tested, 0.21% active | inhibition, % at 9.3 µM; in the data active = inhibition above about 22%, passing the limit was not always enough;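 also: 0% = cells with DMSO and 100% = wells without cells with DMSO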
MOR-DOR ag: agonists of OPRM1-OPRD1 heterodimerization, primary screen, cell-based, luminescence; AID 504326, 2011; 340,000 tested, 0.3% active; cells; activation, % at 9.3 µM; in the data active = activation above about 18%;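 also: 0% = vehicle-treated cells and 100% = reference agonist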
m5-HT2A agonist: mouse Htr2a agonists via beta-arrestin recruitment, primary screen, cell-based, luminescence. 5-hydroxytryptamine receptor 2A (Mus musculus), P35363. CHO-K1 mHTR2A beta-arrestin complementation; percent of 30 µM serotonin response. activation, % at 7.6 µM. 360,000 tested, 0.66% active;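 active = activation above a run cutoff, the mean activation of all tested compounds plus 3 SD, cut at about 14% in these data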;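 also: 0% = plate median of compound wells and 100% = 30 µM serotonin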
Target sequence (P35363 whole entry, looked up): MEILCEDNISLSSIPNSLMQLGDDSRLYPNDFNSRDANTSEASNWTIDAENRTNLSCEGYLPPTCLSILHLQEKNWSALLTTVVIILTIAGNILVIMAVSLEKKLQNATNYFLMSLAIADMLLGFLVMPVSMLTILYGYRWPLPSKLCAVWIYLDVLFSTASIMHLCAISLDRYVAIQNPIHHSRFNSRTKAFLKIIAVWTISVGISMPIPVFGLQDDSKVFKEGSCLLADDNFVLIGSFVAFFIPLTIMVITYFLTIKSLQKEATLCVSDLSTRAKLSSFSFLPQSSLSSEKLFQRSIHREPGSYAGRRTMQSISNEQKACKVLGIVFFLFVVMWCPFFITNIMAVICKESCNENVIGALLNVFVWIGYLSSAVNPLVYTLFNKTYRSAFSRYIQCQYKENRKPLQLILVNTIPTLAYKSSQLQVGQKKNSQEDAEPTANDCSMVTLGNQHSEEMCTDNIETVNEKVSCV
OPRM1-D1 inv cf: inverse agonists of MOR-DOR heterodimerization, confirmation, cell-based, luminescence | AID 504900, 2011 | cells expressing OPRM1/OPRD1 heterodimer | 580 tested, 20% active | shares compounds with OPRM1-OPRD1 inv | inhibition, % at 9.3 µM; in the data active = inhibition above about 32%;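 also: 0% = cells with DMSO and 100% = wells lacking cells with DMSO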
HTR5A inv count: HTR5A inverse agonists, counter-screen for OPRM1-OPRD1 inverse agonist project, cell-based, luminescence; HTR5A-expressing cells, inverse agonism; inhibition, % at 9.3 µM; 580 tested, under 10 active; shares compounds with OPRM1-OPRD1 inv; AID 504914, 2011; call rule not given here;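 also: 0% = cells with DMSO and 100% = no-cell wells with DMSO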
* hit, by the source's call; i = inactive; . = not tested or not shown. Sampled rows, rich in hits. Any-hit rate of the full collection: about 1.6%.

SMILES	HTR5A ag ctr	HTR5A inv ag	OPRM1-OPRD1 inv	MOR-DOR ag	m5-HT2A agonist	OPRM1-D1 inv cf	HTR5A inv count
Cc1ccc([N+](=O)[O-])cc1N=C1C(=O)Nc2ccccc21	-6.8	25.7	49.9*	-11.2	-4.1	-51.2	-100.5
c1ccc(C2[C@H]3CN(Cc4cccnc4)[C@H](c4ccccc4)C34CC2(c2ccccc2)C4)cc1 (stereo partly drawn)	-1.9	-4.4	-22.1	4.0	-0.4	.	.
c1ccc(OCCN2CCN(C(c3ccccc3)c3ccccc3)CC2)cc1	2.4	-8.2	-38.7	8.0	-8.0	.	.
O=C(CSCC(=O)OCC(=O)c1ccc(Br)cc1)Nc1ccc(Br)cc1	-2.5	24.1	-12.3	2.0	1.1	.	.
Cc1ccccc1NC(=O)Nc1ccc2c(c1)CCC2	-1.4	-11.2	-12.0	2.2	2.6	.	.
Cn1c(=O)[nH]c(NC2CCCCC2)c(N=O)c1=O	3.5	-12.4	-0.5	0.1	3.0	.	.
COc1ccccc1CNC(=O)CN(c1ccc(C)cc1)S(=O)(=O)c1c(C)n[nH]c1C	2.3	-12.4	3.0	-0.6	0.7	.	.
COc1cc(NC(=O)c2cc(C)on2)cc(OC)c1OC	-1.1	12.2	-2.7	0.5	-0.7	.	.
C/C(=C\C(=S)Nc1ccccc1)Nc1ccccc1	-10.4	13.5	31.5*	-6.1	-0.8	-22.4	2.3
O=C(Cn1cc(Br)ccc1=O)Nc1ccc2c(c1)OCO2	-4.6	11.2	6.1	-1.5	-4.1	.	.
CCC(=O)Nc1cccc(-n2nnnc2SCC(=O)c2ccc(C)c(C)c2)c1	-1.1	3.5	-22.5	3.1	-3.2	.	.
CC(=O)OCC1(C)CN(c2ccccc2)NC1=O (stereo not drawn)	-1.4	3.4	42.1*	-8.5	1.1	24.6	1.3
CC(=O)Oc1ccc(OC(C)=O)c(SCCCCCN2CCOCC2)c1	2.2	-9.5	29.4*	-5.5	-2.7	-13.9	-3.4
CC(=O)C1=C(c2cccc([N+](=O)[O-])c2)N(C(C)=O)n2c(C)nnc2S1	-6.8	11.3	8.5	-1.2	2.2	.	.
Cc1ccc(NC(=S)NNC(=O)c2nn(C)cc2Cl)cc1	-6.6	24.0	29.1*	-5.0	-2.5	-9.0	7.0
O=C1C(=O)N(CNc2ccccn2)c2ccccc21	-5.8	17.4	84.1*	-13.4	6.4	68.3*	11.2
O=C(NCc1ccccn1)[C@@H]1CCCN1C(=O)[C@@H]1CCCN1C(=O)c1cccc2ccccc12	.	.	.	.	0.9	.	.
Cc1ccc(N=C2C(=O)Nc3ccccc32)cc1C	-1.6	21.9	42.9*	-7.8	10.2	i	-26.2
Cn1c(=O)[nH]c(=O)c2c1nc(N1CCNCC1)n2Cc1cccc2ccccc12	-7.5	14.7	38.2*	-6.8	-2.6	-57.0	-23.6
Cc1ccc(N=C2C(=O)Nc3ccccc32)cc1	-2.2	8.0	49.2*	-9.6	1.0	-70.6	9.1
Fc1ccc(N2CCN(c3cnc4ccccc4n3)CC2)cc1	4.8	-18.8	-23.2	4.2	-8.9	.	.
COCCCN(Cc1ccco1)C(=O)CSc1nc2ncccc2[nH]1	-4.5	-14.4	6.7	-1.3	3.4	.	.
Fc1ccccc1NC(=S)NNc1ncc(C(F)(F)F)cc1Cl	-8.3	15.9	44.5*	-8.3	-3.3	-58.6	-2.5
CC1CCCCN1CCCNc1ccc(C(CC(N)=O)NC(=O)Cc2ccc(Br)cc2)cc1[N+](=O)[O-] (stereo not drawn)	-0.2	22.7	-2.6	0.4	-5.5	.	.
CC(=O)c1cccc(N=C2C(=O)Nc3ccccc32)c1	-0.6	20.8	58.7*	-9.4	-4.7	37.5*	4.3
SMILES	HTR5A ag ctr	HTR5A inv ag	OPRM1-OPRD1 inv	MOR-DOR ag	m5-HT2A agonist	OPRM1-D1 inv cf	HTR5A inv count
O=C(CSc1n[nH]c(-c2ccccc2)n1)c1ccc(O)c(O)c1	7.5	-4.5	0.5	-0.1	3.4	.	.
CC1CN(c2nc3ccccc3nc2SCC(=O)Nc2ccc(F)cc2)CC(C)O1 (stereo not drawn)	4.4	-13.3	-37.9	6.4	7.1	.	.
C[C@H](NC(=O)COc1ccccc1)C(=O)OCC(=O)c1cc2ccccc2o1	-8.1	33.3*	80.0*	-15.4	-11.4	-154.3	11.6
CCC(C)NS(=O)(=O)c1ccc(NS(=O)(=O)c2ccc(F)cc2)cc1 (stereo not drawn)	9.1	-16.6	0.7	-0.1	-3.6	.	.
COc1ccc(CCNC(=O)CSc2ccc3ccccc3c2)cc1OC	5.3	5.8	5.0	-0.9	-4.9	.	.
O=C1C(=O)N(CNc2cccnc2)c2ccccc21	0.3	9.0	51.2*	-10.1	1.4	14.5	5.8
O=C1Nc2ccccc2C1=Nc1ccc2[nH]c3ccccc3c2c1	-4.3	16.7	48.8*	-9.5	3.5	i	-66.1
CC(=O)OCC1(C)CN(c2ccccc2)N(C(=O)c2ccc(C(C)(C)C)cc2)C1=O (stereo not drawn)	-6.0	3.2	23.1*	-3.2	-1.6	-5.8	-232.3
O=C(CN1C(=O)C2CC=CCC2C1=O)OCC(=O)c1ccc(Cl)c([N+](=O)[O-])c1 (stereo not drawn)	-4.9	38.2*	89.5*	-16.2	3.2	59.1*	21.0
CCCCOC(=O)c1ccc(NS(=O)(=O)c2cc(-c3nnnn3CC)ccc2OC)cc1	-0.7	2.4	2.8	-0.5	3.4	.	.
Nc1c(Cl)ncnc1N/N=C/c1ccc2ccccc2n1	-1.7	6.4	32.5*	-6.3	-7.4	16.2	7.5
CCOC(=O)c1cccnc1SCC(=O)NC(C)CC (stereo not drawn)	4.0	-4.4	-11.9	2.3	1.1	.	.
CC(C)(C)c1cc(C(=O)NCC(=O)OCC(=O)c2cccc([N+](=O)[O-])c2)cc(C(C)(C)C)c1	-3.1	10.7	46.3*	-8.8	-0.4	37.3*	52.2*
CC1(C2CC2)NC(=O)N(CC(=O)N2CCN(c3cccc(C(F)(F)F)c3)CC2)C1=O (stereo not drawn)	3.5	-14.5	8.2	-1.6	-0.7	.	.
O=C(O)c1cccc(S(=O)(=O)Nc2ccc(Oc3ccccc3)cc2)c1	4.0	-10.3	3.9	-1.0	4.9	.	.
O=C(Cn1nnc2ccccc21)OCC(=O)c1ccc(Cl)c(Cl)c1	-3.3	11.9	71.2*	-13.2	-1.5	-105.9	-22.7
